FAK inh – FAK kinase inhibitors, primary screen, biochemical. Focal adhesion kinase 1 (Homo sapiens), Q05397. inhibition, %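 (tested at 7 µM)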. AID 727, 2007. biochemical FAK kinase activity assay. hit rate 0.84% among 97,000;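 further: 0% = DMSO and 100% = reference compound high control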
ERa SRC1 inh – ERα–SRC-1 coactivator interaction inhibitors, primary screen, biochemical, TR-FRET, ERα LBD, estradiol-bound. inhibition, % at 25.6 µM. hit rate 1.7% among 86,000. TR-FRET ER-alpha LBD / SRC-1 peptide; in the data active means inhibition above about 50%;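 further: 0% = receptor plus peptide control and 100% = peptide only without receptor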
ERa SRC1 pot – enhancers of ERα–SRC-1 coactivator binding, primary screen, biochemical, TR-FRET, ERα LBD, low estradiol | Estrogen receptor (Homo sapiens), P03372 | TR-FRET ERalpha-LBD/SRC-Cy5 coactivator binding, 2 h; 100 = basal binding, no effect | coactivator binding (% of control), % at 25.6 µM | hit rate 1.3% among 86,000 | AID 639, 2007; in the data active means activity above about 200%;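 further: binding measured in presence of low estradiol as agonist stimulus; 0% = peptide alone without receptor and 100% = receptor with peptide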
ERb coact inh – inhibitors of ERβ-SRC1 coactivator interaction, primary screen, biochemical, TR-FRET, ERβ LBD, SRC-1 peptide; hit rate 1.3% among 86,000; TR-FRET ER-beta LBD / SRC1-Cy5 peptide binding; receptor agonist-loaded with 1 µM estradiol; Estrogen receptor beta (Homo sapiens), Q92731; inhibition, % at 25.6 µM;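 active means compounds whose percent inhibition of the receptor-coactivator binding signal exceeds about 50% in the single-dose screen, limit read from the data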;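 further: 0% = receptor plus peptide wells without compound and 100% = peptide-only wells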
Target sequence (Q92731 whole entry, looked up, the tested form may be a part): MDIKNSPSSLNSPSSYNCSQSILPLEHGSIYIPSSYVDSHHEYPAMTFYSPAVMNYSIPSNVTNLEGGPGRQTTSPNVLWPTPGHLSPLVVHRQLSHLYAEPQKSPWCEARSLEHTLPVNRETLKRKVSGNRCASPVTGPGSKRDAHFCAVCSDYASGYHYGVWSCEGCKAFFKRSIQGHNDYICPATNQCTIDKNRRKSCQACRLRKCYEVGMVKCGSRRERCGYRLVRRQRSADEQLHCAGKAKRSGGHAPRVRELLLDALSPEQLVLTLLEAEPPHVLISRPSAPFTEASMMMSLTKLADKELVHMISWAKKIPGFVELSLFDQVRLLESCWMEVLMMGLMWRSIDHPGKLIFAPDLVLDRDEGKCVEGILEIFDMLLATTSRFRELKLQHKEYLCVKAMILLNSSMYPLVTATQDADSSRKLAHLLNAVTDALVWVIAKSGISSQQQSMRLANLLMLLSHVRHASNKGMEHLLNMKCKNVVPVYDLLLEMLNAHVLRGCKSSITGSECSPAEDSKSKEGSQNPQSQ
Smad3 FoxH1 inh – Smad3/FoxH1 peptide binding inhibitors, primary screen, biochemical, TR-FRET; TR-FRET Smad3/Dy647-FoxH1 peptide binding, europium anti-His; Mothers against decapentaplegic homolog 3 (Homo sapiens), P84022; AID 630, 2007; hit rate 0.29% among 88,000; inhibition, % at 25 µM;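 active means compounds that reduce the energy-transfer binding signal between the protein and its labelled peptide by more than half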;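 further: 0% = Smad3 plus labelled peptide maximal FRET and 100% = peptide-only background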
FAK inh conf – FAK kinase inhibitors, retest, confirmation, biochemical; FAK kinase biochemical inhibition assay; inhibition, % at 7 µM; shares compounds with FAK inh; hit rate 28% among 750
An asterisk follows results filed as active; x = not tested or not shown; [ ] = remark or other dose. Most compounds without a hit are left out; they make up all but 3.3% or so of the library. Unless noted, no stated cut-off is given here; in the data, active means inhibition above about 19%; inactive means the rest.

SMILES	FAK inh	ERa SRC1 inh	ERa SRC1 pot	ERb coact inh	Smad3 FoxH1 inh	FAK inh conf
O=C1c2ccccc2C(=O)C1c1ccnc2ccccc12	51*	15	242*	31	33	34*
CCN1C(=O)/C(=C2\C=Cc3ccccc3N2CC)SC1=S	1	x	x	x	x	x
Cc1cc(NC(=O)CSc2nc(-c3cccnc3)ccc2C#N)no1	4	-9	112	-6	-1	x
O=C(c1ccc(S(=O)(=O)Nc2ccc(F)cc2)cc1)N1CCN(C(=O)c2ccco2)CC1	27*	-2	98	-8	7	-1
Cc1cc(C)n2nc(C(=O)Nc3ccc4c(c3)OCO4)nc2n1	93*	59*[fluorescence artefact?]	48	49	7	3
COc1cccc2sc(=NC(=O)c3ccc(S(=O)(=O)N4CCOCC4)cc3)n(C)c12	x	6	161	11	16	x
CN(C)CCCCN1CCc2c(n(C)c3ccccc23)C1=O	x	x	x	x	-5	x
COC(=O)c1c(C)oc2ccc(NS(=O)(=O)c3cccs3)cc12	24*	11	83	1	9	12
O=c1cc(CSc2nnc(-c3cccs3)n2Cc2ccccc2)nc2sc3ccccc3n12	31*	75*[fluorescence artefact?]	96	65*	8	4
O=C(Nc1ccc(Cl)cc1)c1ccncc1	0	-4	108	-8	3	x
Cc1nc(SCC(=O)NCc2ccco2)c2c(C)c(C)sc2n1	4	2	89	2	-11	x
O=C(Oc1ccc2c(c1)OCO2)c1cc2c(s1)CCC2	24*	93*[fluorescence artefact?]	11	83*	0	3
NS(=O)(=O)c1ccc(NS(=O)(=O)c2ccc(NC(=O)c3ccc(-c4ccccc4)cc3)cc2)cc1	30*	x	x	x	x	14
CC1CN(c2nc3c(c(=O)n(Cc4ccc(Cl)c(Cl)c4)c(=O)n3C)n2C)CC(C)O1 (stereo not given)	3	-8	92	2	0	x
C/C(O)=c1/ccc2cccc3nc(C)nc1c23	24*	-4	95	1	1	7
O=C(O)[C@H]1CC=CC[C@@H]1C(=O)Nc1cccc(O)c1	x	x	x	x	-9	x
CCn1c(=O)c(C(=O)Nc2nc3ccccc3[nH]2)c(O)c2ccccc21	23*	x	x	x	x	21*
CCOC(=O)c1c(C)[nH]c(O)c1C=Nc1ccccc1	34*	x	x	x	x	16
O=C(Nc1ccc(Cl)c(Cl)c1)N1CCSC1c1ccco1 (stereo not given)	26*	2	100	1	-7	17
CCCCN(c1ccccc1)c1ncnc2c1cnn2C	x	x	x	x	-3	x
O=C(O)C[C@@H](C(=O)O)c1ccccc1[N+](=O)[O-]	x	x	x	x	48	x
CCN(CC)c1nc(N)c2c(N)nc3c(c2c1C#N)CC(c1ccccc1)O3 (stereo not given)	1	-5	80	-2	-4	x
Cc1ccc(C)c(C(=N)c2ccccc2Cc2ccccc2)c1	x	x	x	x	3	x
O=C(NC1(O)C(=O)c2ccccc2C1=O)c1ccccc1	22*	x	x	x	x	7
NCC[C@H](N)C(=O)O	x	x	x	x	-13	x
SMILES	FAK inh	ERa SRC1 inh	ERa SRC1 pot	ERb coact inh	Smad3 FoxH1 inh	FAK inh conf
CCOc1ccc(OCC)c(NC(=O)CSc2nnnn2CC)c1	0	-9	91	1	5	x
COCCN(Cc1ccccc1)P(=O)(O)c1ccccc1OCC(=O)O	62*	1	262*[fluorescence artefact?]	-1	-6	52*
Oc1ccc(N=Cc2ccc(O)c(O)c2)cc1	22*	x	x	x	x	2
O=C(Cn1nnc(-c2ccccc2)n1)NCc1ccco1	-2	5	87	1	1	x
COc1ccc2nc3oc(C(=O)NCc4cccs4)cc3cc2c1	32*	x	x	x	x	10
C=CCn1c(Cc2cccs2)nnc1SCC(=O)Nc1ccc(C(=O)OCC)cc1	-3	-2	112	-1	-4	x
CCOC(=O)c1[nH]c(C)c(C(=O)Nc2cc(OC)ccc2OC)c1C	-2	0	97	-8	-8	x
c1ccc(CN2CCC3(CC2)SSC2(CCN(Cc4ccccc4)CC2)SS3)cc1	x	x	x	x	20	x
COC(=O)c1cc2c(=O)n3cccc(C)c3nc2n(Cc2cccnc2)c1=N	x	3	107	4	3	x
COc1ccc(-c2ccc3c(N)c(C(=O)c4ccc(OC)c(OC)c4)sc3n2)cc1	35*	x	x	x	x	25*
COc1ccc(Cc2nc3ccc(S(=O)(=O)N4CCOCC4)cc3[nH]2)cc1	95*	60*	97	-7	-5	1
COc1ccc(Cc2nc3ccc(S(=O)(=O)N4CCOCC4)cc3[nH]2)cc1OC	3	-4	110	-6	-21	x
CC(c1ccccc1)N1CCn2c(nc3cc(NC(=O)c4cccs4)ccc32)C1 (stereo not given)	3	0	81	3	-2	x
Nc1ccc(N2CCCCCC2)cc1	28*	97*[fluorescence artefact?]	16	93*[fluorescence artefact?]	8	12
O=C(N/N=C/c1cccs1)c1cc(-c2ccc3ccccc3c2)n[nH]1	20*	x	x	x	x	2
COc1ccc2nccc(SCC(=O)O)c2c1	x	x	x	x	1	x
CC(C(=O)NC1CCCC1)N(C(=O)c1snc(C(N)=O)c1N)c1ccc2c(c1)OCCO2 (stereo not given)	21*	5	91	9	-1	4
Nc1nc(SCC(=O)O)[nH]c(=O)c1N	x	x	x	x	2	x
Cc1ccc(C)c(C(=O)CSc2n[nH]c(-c3ccncc3)n2)c1	30*	x	x	x	x	12
O=c1c(-c2nc3ccccc3o2)c2oc3ccccc3n2c2ccccc12	24*	x	x	x	x	-1
Cc1cc(Cl)nc(NC(=O)CSc2ccc(Cl)cc2)n1	x	x	x	x	-8	x
COc1cc(C)cc(OC)c1/C=C/C(=O)O	x	x	x	x	9	x
Nc1ccc2c(c1)C(=O)C(=O)c1ccccc1-2	57*	-15	71	8	73*[fluorescence artefact?]	58*
COc1ccc(NC(=O)Cn2nnc(-c3ccccc3NC(=O)C3CC3)n2)cc1	x	5	106	4	6	x
c1ccc(-c2nccc(-c3ccc(-n4cnc5ccccc54)cc3)n2)cc1	86*	92*[fluorescence artefact?]	148	63*[fluorescence artefact?]	0	81*
COc1cc(C2Nc3ccc4ncccc4c3C3=C2C(=O)CCC3)cc(OC)c1O (stereo not given)	48*	2	83	3	-2	29*
CN1CCc2nc3sc(C(=O)C45CC6CC(CC(C6)C4)C5)c(N)c3cc2C1	51*	x	x	x	x	34*

Source: PubChem (several laboratories)
